# PubChem BioAssay
# Active and inactive are the calls of the source.
# Legend:
# [1] = tested on: Human papillomavirus type 1a protein E7 (residues 44-93); assay: HPV1a E7 fragment binders on microarrays, primary screen, biochemical, small-molecule microarray, residues 44-93, 635 nm fluorescence (AID 1108); details: small-molecule microarray binding, fluorescence 635 nm; higher = more signal;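 further: E7 fragment applied at 1 µg/mL in TBST for 1 h at 4 C; score combines spot fluorescence with its signal to noise ratio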
# [2] = modulators of HCV replicon luciferase signal, primary screen, HCV replication inhibitor project, Huh7 cells, luciferase reporter (AID 1109); details: 48 h, higher = more signal;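 further: huh7 hepatoma cells harbouring a luciferase neomycin HCV replicon reporter; luciferase luminescence as measure of HCV replicon replication; test concentration not given here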
# [3] = target: Left-right determination factor 2 (Homo sapiens) (UniProt O00292); assay: LEFTY2 binders on small-molecule microarrays, primary screen, biochemical, small-molecule microarray, 635 nm fluorescence scan (AID 1110); details: LEFTY2 binding, higher = more signal
# [4] = target: Calmodulin-1 (Homo sapiens) (UniProt P0DP23); assay: CALM1 binders on microarrays, EGTA buffer, profiling panel, biochemical, small-molecule microarray, Cy5-labelled CALM1 (AID 1111); details: Cy5-CALM1 binding fluorescence, higher = more signal;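 further: labelled calmodulin applied in Tris saline Tween buffer holding calcium plus EGTA and DTT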
# [5] = target: Calmodulin-1 (Homo sapiens) (UniProt P0DP23); assay: calcium-bound CALM1 binders on microarrays, profiling panel, artefact control for SMM control-protein annotation, biochemical, small-molecule microarray, Cy5-labelled CALM1, plus calcium (AID 1112); details: Cy5-CALM1 binding fluorescence, higher = more signal;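 further: score merges spot fluorescence with signal to noise from triplicate slides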
# [6] = small-molecule microarray binders of probe aWnt5a, primary screen, biochemical, biotinylated probe, 635/667 nm fluorescence (AID 1113); details: higher = more signal;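 further: score merges 667 nm fluorescence intensity with signal-to-noise per printed feature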
# [7] = small-molecule microarray binders of probe aShh, primary screen, biochemical, biotinylated probe, 635/667 nm fluorescence (AID 1114); details: higher = more signal;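 further: probe is biotin-labelled aShh protein from a stem cell growth factor screen; measures binding of labelled protein to compounds printed on the slide; score merges feature fluorescence at 667 nm with signal-to-noise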
# [8] = small-molecule microarray binders of probe aNog, primary screen, biochemical, biotinylated probe, 635/667 nm fluorescence (AID 1115); details: higher = more signal;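 further: probe is biotinylated aNog protein used at 0.15 µg/mL for 1 h at 4 C; z-score combines 667 nm fluorescence of each spot with its signal to noise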
# [9] = target: Torsin-1A-interacting protein 1 (Homo sapiens) (UniProt Q5JTV8); assay: LAP1 binders from COS7 cell lysate, primary screen, small-molecule microarray, 635/667 nm fluorescence (AID 1116); details: COS7-hLAP1 lysate binding, 635 nm fluorescence, higher = more signal
# [10] = target: Alpha-bungarotoxin (Bungarus multicinctus) (UniProt P60615); assay: alpha-bungarotoxin binders on microarray, profiling panel, artefact control for SMM control protein annotation, biochemical, small-molecule microarray, Alexa647 label, 635/667 nm fluorescence (AID 1117); details: alpha-BTX-A647 binding fluorescence, higher = more signal
# Albumin (Bos taurus) = Albumin (Bos taurus) (UniProt P02769); assay: bovine serum albumin binders on microarray, profiling panel, artefact control for SMM control protein annotation, biochemical, small-molecule microarray, Alexa647 label, 635/667 nm fluorescence (AID 1118); details: BSA-A647 binding, fluorescence 635 nm, higher = more signal;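 further: score merges 667 nm emission intensity and signal-to-noise per printed compound spot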
# [11] = small-molecule microarray binders of probe aXIP, primary screen, biochemical, NeuroSMM set, 635/667 nm fluorescence (AID 1119); details: higher = more signal, called active from +8 up or from −8 down;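 further: probe is the protein aXip251-270 applied at 1 µg/mL to compound-printed slides; binding of probe to printed compounds measured as 667 nm fluorescence plus signal to noise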
# [12] = small-molecule binders of probe aNOTCH3, primary screen, biochemical, small-molecule microarray, 635/667 nm fluorescence (AID 1120); details: higher = more signal;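 further: probe is a biotin-tagged antibody raised against NOTCH3 rather than NOTCH3 protein; score merges spot fluorescence near 667 nm with spot signal to noise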
# [13] = small-molecule binders of probe aNOTCH2, primary screen, biochemical, small-molecule microarray, 635/667 nm fluorescence (AID 1121); details: higher = more signal;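 further: score merges feature fluorescence read at 667 nm with its signal to noise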
# [14] = target: Carbonic anhydrase 2 (Homo sapiens) (UniProt P00918); assay: CAII small-molecule binders, profiling panel, biochemical, small-molecule microarray, Alexa647-labelled CAII (AID 1122); details: CAII-A647 binding fluorescence, higher = more signal
# [15] = COS7 lysate on small-molecule microarray, probe aHis, 635 nm (AID 1123); details: COS7 cell lysate, fluorescence, higher = more signal;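 further: z-score combines 667nm fluorescence intensity with signal-to-noise per printed compound spot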
# [16] = compound binding in COS7 lysate, probe aLAP1, primary screen, cell lysate, small-molecule microarray (AID 1124); details: probe aLAP1, fluorescence, higher = more signal;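 further: lysate comes from COS7 cells expressing LAP1 and is applied at 0.3 µg/mL; score merges spot fluorescence near 667 nm with signal-to-noise over triplicate slides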
# Sam68 (KHDRBS1) = assay: Sam68 small-molecule binders, primary screen, biochemical, small-molecule microarray, 635 nm fluorescence (AID 1125); details: small-molecule microarray binding, higher = more signal;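 further: score merges 667 nm channel intensity with signal to noise over triplicate slides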
# [17] = tested on: Chordin-like protein 2 (CHRDL2); assay: CHRDL2 small-molecule binders, primary screen, biochemical, small-molecule microarray, 635 nm fluorescence (AID 1126); details: small-molecule microarray binding, fluorescence 635 nm; higher = more signal;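 further: printed compound slides probed with Chrdl2 protein at 4 µg/mL for 1 h at 4 C; score merges 667 nm emission intensity with signal to noise over three replicate slides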
# [18] = target: Concanavalin-A (Canavalia ensiformis) (UniProt P02866); assay: ConA small-molecule binders, primary screen, artefact control for SMM control protein annotation, biochemical, small-molecule microarray, Alexa647 label, 635 nm (AID 1127); details: ConA-A647 binding fluorescence, higher = more signal;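 further: z combines 667 nm emission intensity with signal-to-noise across three replicate slides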
# Concanavalin-A (Canavalia ensiformis), sequence (P02866 whole entry, looked up): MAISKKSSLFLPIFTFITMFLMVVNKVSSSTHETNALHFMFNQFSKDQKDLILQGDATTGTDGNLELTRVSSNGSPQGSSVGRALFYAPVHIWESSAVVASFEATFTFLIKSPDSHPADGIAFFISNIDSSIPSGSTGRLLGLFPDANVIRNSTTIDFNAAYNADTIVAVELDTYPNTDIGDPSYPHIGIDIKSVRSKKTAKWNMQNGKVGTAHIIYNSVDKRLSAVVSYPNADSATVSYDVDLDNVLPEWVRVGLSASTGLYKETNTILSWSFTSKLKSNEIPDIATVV
# Torsin-1A-interacting protein 1 (Homo sapiens), sequence (Q5JTV8 whole entry, looked up): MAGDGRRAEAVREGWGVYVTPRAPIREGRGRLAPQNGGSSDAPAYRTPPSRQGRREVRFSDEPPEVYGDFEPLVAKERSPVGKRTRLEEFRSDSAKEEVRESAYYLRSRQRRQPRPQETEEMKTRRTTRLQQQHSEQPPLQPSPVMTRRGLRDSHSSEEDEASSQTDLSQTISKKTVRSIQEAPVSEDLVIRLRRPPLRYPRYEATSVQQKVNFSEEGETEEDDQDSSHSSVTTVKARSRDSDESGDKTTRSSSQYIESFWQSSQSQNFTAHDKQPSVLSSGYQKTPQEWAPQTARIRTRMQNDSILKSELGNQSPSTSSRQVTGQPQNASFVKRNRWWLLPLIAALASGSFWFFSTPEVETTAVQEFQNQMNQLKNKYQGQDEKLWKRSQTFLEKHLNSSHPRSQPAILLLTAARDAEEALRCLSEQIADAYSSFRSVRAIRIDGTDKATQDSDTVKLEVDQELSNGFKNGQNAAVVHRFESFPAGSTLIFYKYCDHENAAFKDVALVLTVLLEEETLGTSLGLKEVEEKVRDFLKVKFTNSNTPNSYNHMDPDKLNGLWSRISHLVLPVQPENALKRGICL
# Alpha-bungarotoxin (Bungarus multicinctus), sequence (P60615 whole entry, looked up): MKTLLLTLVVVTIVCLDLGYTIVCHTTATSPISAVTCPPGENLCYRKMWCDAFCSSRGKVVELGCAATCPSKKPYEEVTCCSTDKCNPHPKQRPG
# Albumin (Bos taurus), sequence (P02769 whole entry, looked up): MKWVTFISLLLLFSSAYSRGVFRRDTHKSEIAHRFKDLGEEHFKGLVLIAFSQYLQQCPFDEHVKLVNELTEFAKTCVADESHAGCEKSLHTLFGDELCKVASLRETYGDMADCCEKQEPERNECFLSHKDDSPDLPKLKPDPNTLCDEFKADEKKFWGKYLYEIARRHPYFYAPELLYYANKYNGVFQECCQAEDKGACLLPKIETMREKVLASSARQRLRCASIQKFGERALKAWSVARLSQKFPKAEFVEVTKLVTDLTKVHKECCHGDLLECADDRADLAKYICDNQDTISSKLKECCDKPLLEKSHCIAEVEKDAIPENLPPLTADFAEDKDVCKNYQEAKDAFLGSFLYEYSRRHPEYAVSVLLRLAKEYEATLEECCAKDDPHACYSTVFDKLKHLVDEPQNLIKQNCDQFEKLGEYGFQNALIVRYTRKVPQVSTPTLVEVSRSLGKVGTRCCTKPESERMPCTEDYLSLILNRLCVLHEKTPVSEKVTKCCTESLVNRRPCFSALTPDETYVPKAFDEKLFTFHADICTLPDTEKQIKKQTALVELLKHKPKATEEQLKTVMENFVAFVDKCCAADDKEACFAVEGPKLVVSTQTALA
# Left-right determination factor 2 (Homo sapiens), sequence (O00292 whole entry, looked up): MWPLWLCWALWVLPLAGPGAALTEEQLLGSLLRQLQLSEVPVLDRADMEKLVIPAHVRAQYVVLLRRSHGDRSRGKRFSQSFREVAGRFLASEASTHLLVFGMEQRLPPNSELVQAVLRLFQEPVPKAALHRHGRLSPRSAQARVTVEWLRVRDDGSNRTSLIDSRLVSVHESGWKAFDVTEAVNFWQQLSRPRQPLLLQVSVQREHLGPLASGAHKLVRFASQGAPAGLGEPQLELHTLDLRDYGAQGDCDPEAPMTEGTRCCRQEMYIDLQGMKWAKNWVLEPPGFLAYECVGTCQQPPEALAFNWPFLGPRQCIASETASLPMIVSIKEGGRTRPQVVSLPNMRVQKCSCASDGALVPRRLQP
SMILES,composite z-score [1],z-score [2],composite z-score [3],composite z-score [4],composite z-score [5],composite z-score [6],composite z-score [7],composite z-score [8],composite z-score [9],composite z-score [10],composite z-score (Albumin (Bos taurus)),composite Z-score [11],composite z-score [12],composite z-score [13],composite z-score [14],composite z-score [15],composite z-score [16],composite z-score (Sam68 (KHDRBS1)),composite z-score [17],composite z-score [18]
CCOC(=O)[C@H](Cc1ccccc1)NC(=O)CCC1CC(OC(=O)NCCc2ccc(F)cc2)CC2(CCCC(COC(=O)NCCOC)O2)O1 (stereo not given in full),1.4,0.686,0.529,0.276,-0.109,-0.116,0.131,0.0853,0.979,0.574,0.257,0.0225 (inactive),0.0525,-0.157,0.0121,1.07,0.148,1.32,0.657,0.404
CCOC(=O)[C@H](CC(C)C)NC(=O)CCC1CC(OC(=O)NCCc2ccc(F)cc2)CC2(CCCC(COC(=O)NCC(c3ccccc3)c3ccccc3)O2)O1 (stereo not given in full),0.776,0.612,0.319,0.479,-0.476,-0.152,-0.214,-0.501,0.145,0.71,0.436,0.428 (inactive),0.0372,-0.108,0.349,-0.0758,0.0521,1.11,0.609,1.1
CCC1=NOC(CCC2CC(OC(=O)NCc3cccc4c3OCO4)CC3(CCCC(COC(=O)NCCc4ccccc4OC)O3)O2)C1 (stereo not given),1.21,-1.35,0.0276,1.21,0.712,-0.139,-0.0793,0.249,0.528,0.473,0.946,0.632 (inactive),0.134,-0.122,0.45,1.24,0.19,1.31,-0.14,0.722
CC(C)(C)N1C(=O)[C@H]2[C@H]3[C@H](O)[C@H](O)CC(=O)[C@@H]3CC[C@H]2C1=O,0.3,0.6,0.709,-0.339,-0.518,-0.0125,0.0121,-0.108,0.804,0.106,0.061,0.302 (inactive),-0.0918,0.0811,0.113,0.113,0.102,0.0236,0.265,0.395
COC(=O)[C@H](C)NC(=O)CCC1CC(OC(=O)NCCc2ccc(F)cc2)CC2(CCCC(COC(=O)NCc3cccc(C(F)(F)F)c3)O2)O1 (stereo not given in full),0.518,-0.377,0.749,-0.0669,-0.23,-0.146,-0.59,-0.302,0.322,-0.131,0.0516,0.116 (inactive),0.133,-0.0652,0.193,0.702,-0.363,0.267,0.208,0.401
CC(C)=NOC[C@@H](C)[C@H](OCc1ccccc1)C(C)C,-1.19,-0.801,-0.0001,-0.211,-0.285,-0.0758,-0.0709,-0.402,-0.368,0.213,-0.0998,0.317 (inactive),-0.165,-0.206,-0.389,-0.616,-0.228,-1.61,0.0109,-0.0651
